Compounds with a hit are over-represented: about 6.5% of the library has one in this group of screens.
FMDV antiviral – antivirals against foot and mouth disease virus | FMDV antiviral cell-based qHTS | Potency, µM (series often up to 57.9 µM), without a hit: top-dose activity change, negative = inhibition, usual class: inhibitors | actives 1.2% (n = 410,000); calls by dose curve; tested in HEK293T cells; note: read-out not given here; potency is the fitted concentration of half-maximal effect; nearly all actives have a fitted effect of over 45% in size
Marburg entry inh – inhibitors of Marburg virus binding or cell entry; Marburg virus pseudotyped entry inhibition, cell reporter; Potency, µM (highest dose often 37.8 µM), without a hit: at the highest dose activity change, negative = inhibition, actives largely listed as inhibitors; actives 1.8% (n = 300,000); AID 540276; calls by dose curve; tested in HEK293 cells; note: potency is the fitted concentration of half-maximal effect
Vaccinia mCherry – vaccinia inhibition (mCherry reporter). Vaccinia virus mCherry reporter infection, fluorescence. Potency, µM (titrated, usually from 36.5 µM), without a hit: at the top dose activity change, negative = inhibition, usual class: inhibitors. actives 0.63% (n = 310,000). AID 720579; calls by dose curve; tested in A549 cells; note: potency is the fitted concentration of half-maximal effect; nearly all actives have a fitted effect of over 35% in size
VACV Venus inh – vaccinia inhibition (Venus reporter); Vaccinia virus Venus reporter expression, fluorescence; Potency, µM (series often up to 36.5 µM), for the others: top-dose activity change, negative = inhibition, usual class: inhibitors; actives 0.46% (n = 330,000); AID 720580; calls by dose curve; tested in A549 cells; note: potency is the fitted concentration of half-maximal effect; nearly all actives have a fitted effect of over 30% in size
HCMV inh – inhibitors of human cytomegalovirus | HFF cells, HCMV-luciferase reporter, 72 h; active compounds read low | activity change, negative = inhibition, % at 57.5 µM | actives 4.5% (n = 410,000) | AID 1259415; in the data active = activity change below about -60%; inconclusive = no clear call, values can overlap the other calls; inactive = above about -39%
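Inhibition of viral replication was scored as loss of reporter luminescence in HFFs infected with HCMV-luciferase (MOI 1 PFU/cell) for 72 h; compounds tested at 2 doses, normalized to buffer and Salinomycin controls.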
LASV entry inh – inhibitors of Lassa virus binding or cell entry. Lassa virus pseudotype entry inhibition, cell reporter. Potency, µM (titrated, usually from 37.9 µM), for inactives: at the highest dose activity change, negative = inhibition, hits mostly inhibitors. actives 1.2% (n = 300,000). AID 540256; calls by dose curve; tested in HEK293 cells; note: potency is the fitted concentration of half-maximal effect; nearly all actives have a fitted effect of over 50% in size
The depositor's hits bear a star; i = inactive; ? = inconclusive; nt = not tested or not shown; + = active, no number; ! = repeats disagree; [ ] = dose if it differs, or a comment. % is set by controls: 0 for no effect and ±100 for the full control effect.

SMILES	FMDV antiviral	Marburg entry inh	Vaccinia mCherry	VACV Venus inh	HCMV inh	LASV entry inh
COc1ccccc1P(=O)(Cc1ccccc1)c1ccccc1 (stereo unspecified)	7%	?	i	-5%	nt	12%[46.1 µM]
CCSc1ccc(-c2nn(-c3ccccc3)cc2/C=C(/C#N)C(=O)NC)cc1	-18%	8%	i	-23%	2	-10%
CNC(=O)c1cc(-c2ccc(F)cc2)cc(-c2ccc(S(=O)(=O)N3CCCC3)cc2)c1N	nt	nt	nt	nt	nt	8.9µM*
COc1ccc(C(=O)Nc2nc(C)c3cc4c(cc3n2)OCO4)cc1	25µM*	?	-7%	-2%	1	-1%[46.1 µM]
CCCCNC(=O)c1ccc(CNc2c(N3CCC(C(=O)OCC)CC3)c(=O)c2=O)cc1	-4%	?	i	-5%	-61*!	-3%
N=c1nc(N)nc2n1NC(c1ccc(F)cc1)=CS2	28%	?	?	?	-88*	?
Cc1cc(CN(C)C(=O)c2cc(COc3ccc4ncccc4c3)on2)on1	?	?	-3%	-14%	-80*	?
O=C(Nc1ccc(F)cc1)C(c1ccnc2ccccc12)N1CCN(c2cccc(C(F)(F)F)n2)CC1 (stereo unspecified)	-13%	nt	-22%	?	-3	nt
Cc1ccc(CNC(=O)CCCc2ccccc2)cc1	21%	11%[46.1 µM]	-11%	-2%	7	nt
Cc1ccc(C2=CC(=O)N(CCC(N)=O)C2)cc1	nt	nt	nt	nt	49	nt
COC(=O)C[C@H]1c2cc(C(F)(F)F)ccc2S(=O)(=O)N1Cc1ccccc1OC	-10%	nt	-21%	-9%	-12	nt
S=c1[nH]nc(-c2cc(-c3ccccc3)n[nH]2)n1/N=C/C(Br)=C/c1ccccc1	?	?	14µM*	?	-100*	?
COc1cccc(CNC(=O)c2c(OC)cc(=O)n3c2CCN(C(=O)C2CC24CCCCC4)CC3)c1 (stereo unspecified)	-7%	nt	0%	-1%	nt	nt
CC(c1ccncn1)N(C)C(=O)c1ccc2oc(Cc3ccccc3)nc2c1 (stereo unspecified)	51%	?	-12%	-12%	49	1%
Cc1cccc2c1NC1(CCCC1)CC2C (stereo unspecified)	-24%	nt	nt	nt	-63*	nt
O=C1Cc2cc(NS(=O)(=O)c3ccc(Cl)cc3)cc3c2N1CCC3	11%	0%	0%	-10%	-25	-2%
CCOC(=O)[C@]12Cc3ccc(C)cc3[C@H]1N(C1CCCCC1)C(=O)c1ccccc12	6.3µM*	nt	?	?	-101*	nt
CC(C)CO/N=C1\C[C@@H](O)[C@@H](O)[C@@H]2[C@@H]3C(=O)N(Cc4ccc5c(c4)OCO5)C(=O)[C@@H]3CC[C@H]12	nt	-30%[14.2 µM]	nt	nt	nt	nt
CN(C)CCC=C1c2ccccc2COc2ccccc21	-10%[39.8 µM]	nt	nt	nt	nt	nt
COc1cccc(CNC(=O)c2cc(-c3cccc(OC)c3)n[nH]2)c1	41%	nt	-8%	-3%	29	-1%[46.1 µM]
Cc1ccccc1C(=O)Nc1ccc2c(c1)OCCO2	-21%	nt	nt	nt	-14	nt
O=C(c1cc(-c2ccc(O)cc2)on1)N1CCCC1	12%	11µM*	-30%	-13%	57	?
Cc1ccc(NC(=O)CSC2=C(C#N)C(c3ccc4c(c3)OCO4)C3=C(CCCC3=O)N2)c(C)c1 (stereo unspecified)	-18%	-27%	nt	nt	-65*	?
CCC1CN(C(=O)N2CCC(C(=O)NCCc3ccccc3OC)CC2)c2ccccc2O1 (stereo unspecified)	-18%	-21%[46.1 µM]	i	-10%	+	-8%[46.1 µM]
Cc1ccc2c(CNCCc3ccc(Cl)cc3)c(C(=O)O)n(Cc3ccc(F)cc3)c2c1	-17%	nt	-13%	-15%	-106*	-29%[46.1 µM]
SMILES	FMDV antiviral	Marburg entry inh	Vaccinia mCherry	VACV Venus inh	HCMV inh	LASV entry inh
NC(=O)Nc1ccc(C(=O)N2CCN(S(=O)(=O)Cc3ccccc3)CC2)cc1	-12%	nt	nt	nt	5	nt
CC(C)(C)c1ccc(-c2cc(-c3ccccc3O)[nH]n2)cc1	-47%	?	-26%	?	-95*	?
O=C(COc1ccc(Cl)cc1Br)Nc1ccncc1	5%	?	-2%	-24%	14	5%
COc1ccccc1C(=O)Nc1ccc(NC(=O)c2cccs2)cc1	-25%	nt	?	?	-25	1%[46.1 µM]
CCOC(=O)/C=C/COc1ccccc1[N+](=O)[O-]	60%	7%[46.1 µM]	-26%	-22%	-63*	0%
CC(C)(CNC(=O)c1ccc(S(=O)(=O)Nc2ccccc2F)cc1)N1CCOCC1	-9%	-27%	-19%	-3%	-28	-27%
Cc1ccccc1C(=O)Nc1cccc(-c2nc3cccnc3s2)c1	0%	5%[46.1 µM]	i	-9%	-23	-16%[46.1 µM]
CC(=O)N1CCCC(c2cc(C(=O)Nc3ccccc3)no2)C1 (stereo unspecified)	35µM*	nt	-1%	4%	-73*	nt
Cc1cccc(-c2nnc3n2N=C(c2ccccc2)CS3)c1	-14%	-21%	nt	nt	?	-24%
COc1cc(C2c3cc4c(cc3CC3COC(=O)C32)OCO4)cc(OC)c1OC (stereo unspecified)	-14%	nt	-21%	?	1	nt
O=C(CN1CCC(C(O)(c2ccccc2)c2ccccc2)CC1)Nc1ccccc1	nt	23µM*	-13%	-14%	-27	?
CC(=O)N1CCN(c2nc3c(F)cc(F)cc3s2)CC1	49%	nt	-4%[7.34 µM]	-5%[7.34 µM]	104	2%[46.1 µM]
NC(=S)Nc1ccc(Cl)c(Cl)c1	7%	nt	nt	nt	-60*	nt
Cc1noc2ncnc(NCCc3ccccc3)c12	?	nt	-29%	?	?	-17%[46.1 µM]
O=C(c1ccccc1)c1ccc(OCC(O)CN2CCN(S(=O)(=O)N3CCCCC3)CC2)cc1 (stereo unspecified)	14µM*	-20%	nt	nt	-67*	?
CC1(C)Oc2ccc3ccc(=O)oc3c2-c2cnoc21	-13%	6%	i	-6%	33	nt
CCN1CCN(CCNC(=O)c2ccc3c(c2)N(Cc2ccc(F)cc2)C(=O)/C(=C/c2ccccc2)S3)CC1	6%	?	?	?	-81*	?
Cc1nn(-c2ccccc2)c(C)c1C(=O)OCC(=O)Nc1ccccc1	-9%	3%	0%	-17%	10	-17%
O=C(/C=C/Sc1ccccc1)c1ccc(Cl)cc1	nt	?	-14%	-4%	-76*	-71%
COc1ccc(OC)c(C2SCCN2S(=O)(=O)c2cccc(C(F)(F)F)c2)c1 (stereo unspecified)	nt	-24%	-16%	-10%	-61*	-14%
